From PubChem
Pf growth 48h = inhibits P. falciparum growth in the first generation, 48 h | P. falciparum luciferase growth in erythrocytes, 48 h | Potency, µM (titrated, usually from 28.7 µM), for the others: at the top dose activity change, negative = inhibition, hits mostly inhibitors | 5.9% of 310,000 active; also: potency is read from the fitted curve at half-maximal effect; % is scaled to controls: 0 for no effect and ±100 for the full control effect
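Compounds are pin-transferred into medium, infected erythrocytes (2% hematocrit, 0.1% parasitemia final) are added, and plates sit one parasite generation at 37 C in 5% CO2. Detection reagent is then added and luminescence measured.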
Cycloheximide cs = counter-screen hit for Shiga toxin inhibitors, cycloheximide; 12% of 300,000 active; cell reporter, cycloheximide protein synthesis inhibition counterscreen; max response, %; in the data active = max response mostly above about 13%, no sharp cut-off; inactive = mostly below about 14%; also: read at 38.3 µM for the half of the compounds with a filed dose; 0% is about no effect
HCMV antiviral = blocks human cytomegalovirus replication; 4.5% of 410,000 active; HFF cells, HCMV-luciferase reporter, 72 h; stronger effect = lower value; activity change, negative = inhibition, % at 57.5 µM; in the data active = activity change below about -60%; inconclusive = no clear call, values can overlap the other calls; inactive = above about -39%; also: % is scaled to controls: 0 for no effect and ±100 for the full control effect
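Human foreskin fibroblasts infected with luciferase-reporter HCMV at MOI 1 PFU/cell, compounds at two doses. Luciferase measured 72 h post infection; normalized to buffer-only basal and Salinomycin (10uM) controls.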
Pf growth 96h = inhibits malaria parasite growth, 96 h; P. falciparum luciferase reporter growth, 96 h; Potency, µM (highest dose often 28.7 µM), for the others: at the top dose activity change, negative = inhibition, actives largely listed as inhibitors; 6.9% of 320,000 active; also: potency is read from the fitted curve at half-maximal effect; % is scaled to controls: 0 for no effect and ±100 for the full control effect
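Infected RBCs, 2% Hct / 0.05% parasitemia final; luciferase-reporter P. falciparum; cpd 96 h, 37 C, 5% CO2; luciferase detection reagent; luminescence.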
HCV inh = HCV inhibition. Huh7.5.1 HCVcc-Cre infection, luciferase reporter, 44 h. Potency, µM (series often up to 41.8 µM), inactives show at the highest dose activity change, negative = inhibition, actives largely listed as inhibitors. 3.4% of 340,000 active. AID 651820; also: potency is read from the fitted curve at half-maximal effect; % is scaled to controls: 0 for no effect and ±100 for the full control effect
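Cells (1,000/well) were plated 4 h before compound, then infected with HCVcc-Cre virus (~0.5 moi). After 44 h further culture, infection was read as luciferase luminescence following a 15 min substrate incubation at room temperature.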
Shiga toxin inh = Shiga toxin inhibition | inhibition, % at 38.7 µM | AID 2315 | Vero cells, Shiga toxin protein synthesis inhibition reporter | 9.2% of 290,000 active; in the data active = inhibition mostly above about 28%, no sharp cut-off; inactive = mostly below about 43%; also: 0% is about no effect
* hit, by the source's call; i = inactive; ? = inconclusive; / = not tested or not shown; + = active, no number; [ ] = dose if it differs, or a comment. Only some compounds are listed: those with a hit (about 21% of all), similar ones and a draw of the others. Unless noted, calls follow the shape of the dose curve; as a rule, active = well fitted inhibition curve with a large enough effect; inconclusive = small, poorly fitted or top-dose-only effect, or another doubt; inactive = no such curve, though single readings can be large or run the other way.

SMILES	Pf growth 48h	Cycloheximide cs	HCMV antiviral	Pf growth 96h	HCV inh	Shiga toxin inh
COc1cccc2c1C(=O)c1c(O)c3c(c(O)c1C2=O)CC(O)(C(C)=O)CC3OC1CC(O)C(O)C(C)O1 (centres undefined)	/	/	-101*	/	?	/
CCCCN(CCCNC(=O)c1ccc2c(c1)NC(=O)CN2C)c1ccccc1	/	/	-98*	/	/	/
O=C(NC(=S)NC(c1ccccc1)c1ccncc1)c1ccccc1 (centres undefined)	?	-6	-10	9.3µM*	?	-3
Cc1cccc(C)c1-n1c(C)cc(/C=N\Nc2ccc([N+](=O)[O-])cn2)c1C	/	28*	?	-51%	?	67*
O=C(CNC(=O)[C@@H]1Cc2ccccc2CN1)NCc1ccco1	6%	-6	-24	44%	-18%	-1
CC1CCC(C(C)C)C(OC(=O)CSc2nccc(=O)[nH]2)C1 (centres undefined)	/	12	-27	?	2%	25
O=C(C[C@H]1C/C=C\CCC(=O)OC[C@H]2CCCN2C1=O)NCCO	/	/	-6	/	17%	/
Clc1ccc(-c2nnc(-c3ccccc3)c(-c3ccccc3)n2)cc1	?	2	?	?	-20%	11
CCOc1ccccc1/C=C(/NC(=O)c1ccccc1)C(=O)NC(C)c1ccccc1 (centres undefined)	5%	6	-30	10µM*	-10%	-10
CC(c1ccccc1)c1nnc(NC(=O)Nc2ccccc2)s1 (centres undefined)	7%	2	-21	?	9%	0
O=C(NCCc1csc(-c2cccnc2)n1)c1ccc(F)c(F)c1	/	/	-33	/	/	/
O=S(=O)(NC1CC1)c1ccc(Cl)cc1F	0%	-2	-34	-23%	9%	-22
CCN(CC)CCCN=C1N[C@@H](c2cccc(C(F)(F)F)c2)C(C(=O)OC)=C(C)N1CC	/	/	?	/	10µM*	/
C/C(=N\NC(=O)c1cccc([N+](=O)[O-])c1)c1ccco1	13%	15*	24	13%	-1%	50*
COc1ccc(-c2noc(-c3ccc(N4CCN(C)CC4)c([N+](=O)[O-])c3)n2)cc1	/	/	19	/	/	/
COc1ccc(-c2noc(C)c2-c2ccc3ccccc3n2)c(O)c1	12µM*	-4	3	15µM*	?	-17
C/C(CC(=O)Nc1cc(C)ccn1)=N\NC(=O)c1ccc(C)cc1	6%	29*	17	4%	13%	53*
COC(=O)c1ccc(CSc2nnc(-c3c[nH]c4ccccc34)n2-c2ccccc2)cc1	?	18*	-31	-101%	22µM*	+
CCc1ccc(OCC(=O)Nc2ncn[nH]2)cc1	117%	25*	3	305%	26%	58*
O=c1[nH]cc(I)cc1I	11%	-2	10	4%	7%	-4
CCCOP(=O)(c1ccc(N(C)C)cc1)C(O)c1ccncc1 (centres undefined)	10%	-6	42	-28%	0%	-15
CC(C)(C)N1[C@@H](CC(=O)O)c2cc(C(F)(F)F)ccc2S1(=O)=O	/	/	4	/	29%	/
CC(=O)N1CCN(c2ccc(NC(=O)c3cc(Cl)ccc3Cl)cc2)CC1	-4%	-3	-37	-25%	-6%	/
CCn1cc(S(=O)(=O)c2cccc(Cl)c2)c(=O)c2cc(F)c(N3CCN(C)CC3)cc21	/	/	32	/	/	/
CC(=O)Nc1ccccc1	-4%	/	27	?	-4%	/
SMILES	Pf growth 48h	Cycloheximide cs	HCMV antiviral	Pf growth 96h	HCV inh	Shiga toxin inh
Cc1ccc2c(=O)cc(C(=O)N(Cc3ccccc3Cl)C3CCS(=O)(=O)C3)oc2c1 (centres undefined)	/	/	10	/	/	/
CCOc1ccc(N2C(=O)C(CC(=O)Nc3ccccc3)N(Cc3ccccn3)C2=S)cc1 (centres undefined)	?	-3	0	9.3µM*	12%	16
O=C(NCc1ccc2c(c1)OCO2)Nc1ccc(F)cc1	68%	37*	38	?	8%	44*
Cc1oc(-c2ccccc2F)nc1CS(=O)(=O)CC(=O)N1CCN(c2cccc(C(F)(F)F)c2)CC1	/	/	-24	/	/	/
Cc1ccc(CCN2C(=O)c3ccccc3C2C(=O)NCc2cccnc2)cc1 (centres undefined)	i	5	73	101%	11%	20
CCCNC(=O)c1cc(-c2ccc(OC)cc2)on1	166%	51*	40	?	-17%	70*
CCOC(=O)c1cc(-c2cccs2)nc2c1c(C)nn2-c1ccccn1	-21%	4	-86*	?	10µM*	-4
Cc1ccc(C2=NN3C(C(=O)c4ccccc4)Oc4ccccc4C3C2)cc1 (centres undefined)	-96%	34*	123	?	-26%	86*
Cc1nc2sc3c(c2c(=N)n1N)CC(C)(C)OC3	2%	1	-7	13%	5%	-17
O=C(NNC(=O)c1ccc2[nH]c(=O)c(=O)[nH]c2c1)c1cccc(Br)c1	54%	8	?	1%	7%	5
CC(C)C(=O)N1CCN(c2ccc(NC(=O)c3ccc([N+](=O)[O-])o3)cc2)CC1	4.7µM*	40*	-98*	22%	?	53
CC1(C)Cc2nc3sc4c(N(CCO)CCO)ncnc4c3cc2CO1	6%	21*	43	-9%	9%	29
COc1ccccc1C(=O)N/N=C/c1cnc2ccccc2n1	115%	59*	38	81%	17%	125*
O=C(c1noc2c1CCc1ccccc1-2)N1CCOCC1	78%	36*	53	25%	-5%	43*
CCN(CC)CCCNC(=O)c1ccc(Cn2c(SCc3ccccc3)nc3cccnc32)cc1	/	/	17	/	/	/
CCC(=O)N1CCc2cc(Br)cc(S(=O)(=O)CCC(=O)N(C)c3cccc(C)c3)c21	12µM*	/	-24	5.2µM*	/	/
COc1ccc(C(=O)O/N=C2\CCCc3nonc32)cc1	18%	-1	-4	14%	6%	-3
CCn1cc(C(=O)O)c(=O)c2cc(F)c(N3CCN(C(=O)Nc4ccccc4)CC3)cc21	0.47µM*	-2	-84*	5%	-23%	-7
CSc1ccc(/C=N/N2CCN(Cc3ccc(Cl)cc3)CC2)cc1	-2%	-1	-24	0%	10%	-9
